From PubChem BioAssay (Tox21)
Where “and” joins values, the source holds several entries; their conditions need not be identical. Identical values can stand only once. Where a structure was tested more than once in an assay, its records may differ in their call. Calls of active or inactive are those of the source. A call without a number means that no potency is given here. Unless noted, calls follow the shape of the dose curve; as a rule, active = well fitted curve in the direction sought with a large enough effect in the repeat runs; inconclusive = weak or mixed curves; inactive = no such curve, though single readings can be large; an effect the other way counts as inactive or inconclusive.

Key:
[1] = qHTS assay to identify small molecule antagonists of the thyroid receptor (TR) signaling pathway - cell viability counter screen (AID 743064); also: nearly all actives have a fitted effect of over 50% in size; also: potency is read from the fitted curve at half-maximal effect
How it was run: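 In-well cytotoxicity read by CellTiter-Fluor (30 min, 37 C) following 23.5 h exposure of GH3 cells bearing a TRE-luciferase sensor. Compounds were added alongside 1 nM (final) T3 to drive TR transactivation.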

[2] = qHTS assay to identify small molecule antagonists of the thyroid receptor (TR) signaling pathway (AID 743065); also: nearly all actives have a fitted effect of over 55% in size; also: potency is read from the fitted curve at half-maximal effect
How it was run: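 Antagonism measured as loss of luciferase signal in GH3 cells stably carrying a TRE-luciferase reporter, co-treated with compound and T3 (1 nM final) for 23.5 h at 37 C. Viability was read in the same well by CellTiter-Fluor.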

[3] = test system: thyroid hormone receptor (rat, GH3 cells); assay: qHTS assay to identify small molecule agonists of the thyroid receptor (TR) signaling pathway (AID 743066; calls by dose curve; also: potency is read from the fitted curve at half-maximal effect)
[4] = molecular target: Estrogen receptor (Homo sapiens) (UniProt P03372); assay: qHTS assay to identify small molecule antagonists of the estrogen receptor alpha (ER-alpha) signaling pathway (AID 743069; active = well fitted curve in the direction sought with a large enough effect in the signal ratio in the repeat runs, not every such curve was filed as active; inconclusive = weak or mixed curves, or effect the other way; inactive = no such curve, though single readings can be large or run the other way; the % refers to the signal ratio; also: potency is read from the fitted curve at half-maximal effect)
Chain of Estrogen receptor (Homo sapiens) (P03372 whole entry, looked up): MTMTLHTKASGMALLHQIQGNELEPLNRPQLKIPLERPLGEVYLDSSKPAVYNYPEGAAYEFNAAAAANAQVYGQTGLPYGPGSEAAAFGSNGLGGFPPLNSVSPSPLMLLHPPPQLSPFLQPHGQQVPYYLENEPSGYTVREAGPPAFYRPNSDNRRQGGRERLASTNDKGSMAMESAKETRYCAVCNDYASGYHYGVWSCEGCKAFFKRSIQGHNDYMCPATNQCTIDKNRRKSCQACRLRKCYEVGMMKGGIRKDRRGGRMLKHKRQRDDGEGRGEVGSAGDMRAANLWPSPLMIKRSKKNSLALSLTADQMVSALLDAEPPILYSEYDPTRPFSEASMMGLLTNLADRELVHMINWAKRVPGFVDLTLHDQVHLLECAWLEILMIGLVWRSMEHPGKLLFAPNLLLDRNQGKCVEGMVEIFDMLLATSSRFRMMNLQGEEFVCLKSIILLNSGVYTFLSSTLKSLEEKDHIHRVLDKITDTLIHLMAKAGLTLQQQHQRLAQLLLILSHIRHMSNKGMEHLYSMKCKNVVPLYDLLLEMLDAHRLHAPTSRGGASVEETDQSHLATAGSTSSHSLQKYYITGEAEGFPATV
How it was run: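 Fluorescence intensity from a beta-lactamase FRET substrate served as the read-out. Cells: HEK293 with stably integrated ER-alpha-UAS-bla reporter. Agonist 17beta-estradiol was co-added with compounds; incubation 18 hr at 37C, substrate 2 hr at room temperature.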

[5] = qHTS assay to identify small molecule antagonists of the estrogen receptor alpha (ER-alpha) signaling pathway - cell viability counter screen (AID 743074; calls by dose curve; also: nearly all actives have a fitted effect of over 45% in size; also: potency is read from the fitted curve at half-maximal effect)
[6] = molecular target: Estrogen receptor (Homo sapiens) (UniProt P03372); assay: qHTS assay to identify small molecule agonists of the estrogen receptor alpha (ER-alpha) signaling pathway (AID 743075; calls by dose curve; also: potency is read from the fitted curve at half-maximal effect)
[7] = molecular target: Estrogen receptor (Homo sapiens) (UniProt P03372); assay: qHTS assay to identify small molecule agonists of the estrogen receptor alpha (ER-alpha) signaling pathway using the BG1 cell line (AID 743079); also: nearly all actives have a fitted effect of over 20% in size; also: potency is read from the fitted curve at half-maximal effect
[8] = qHTS assay to identify small molecule antagonists of the estrogen receptor alpha (ER-alpha) signaling pathway using the BG1 cell line (AID 743080; calls by dose curve;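 also: BG1 cells stimulated with 17beta-estradiol alongside compound; nearly all actives have a fitted effect of over 25% in size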; also: potency is read from the fitted curve at half-maximal effect); conditions: BG1Luc4E2 ERE-luciferase antagonist mode, luminescence; activity change, negative = inhibition: at 70.3 µM (top of the series) unless noted
How it was run: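 Quantitative HTS on the Tox21 10K library: BG1 cells with endogenous ER-alpha and ERE-luciferase reporter, 17beta-estradiol stimulation, 21.5 h compound exposure, luminescence endpoint with parallel fluorescence cytotoxicity counter-read.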

[9] = qHTS assay to identify small molecule antagonists of the estrogen receptor alpha (ER-alpha) signaling pathway using the BG1 cell line - cell viability counter screen (AID 743081);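 also: compound given together with 17beta-estradiol as the ER stimulus; nearly all actives have a fitted effect of over 45% in size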; also: potency is read from the fitted curve at half-maximal effect
[10] = molecular target: Aromatase (Homo sapiens) (UniProt P11511); assay: qHTS assay to identify aromatase inhibitors (AID 743083); also: nearly all actives have a fitted effect of over 55% in size; also: potency is read from the fitted curve at half-maximal effect
Chain of Aromatase (Homo sapiens) (P11511 whole entry, looked up): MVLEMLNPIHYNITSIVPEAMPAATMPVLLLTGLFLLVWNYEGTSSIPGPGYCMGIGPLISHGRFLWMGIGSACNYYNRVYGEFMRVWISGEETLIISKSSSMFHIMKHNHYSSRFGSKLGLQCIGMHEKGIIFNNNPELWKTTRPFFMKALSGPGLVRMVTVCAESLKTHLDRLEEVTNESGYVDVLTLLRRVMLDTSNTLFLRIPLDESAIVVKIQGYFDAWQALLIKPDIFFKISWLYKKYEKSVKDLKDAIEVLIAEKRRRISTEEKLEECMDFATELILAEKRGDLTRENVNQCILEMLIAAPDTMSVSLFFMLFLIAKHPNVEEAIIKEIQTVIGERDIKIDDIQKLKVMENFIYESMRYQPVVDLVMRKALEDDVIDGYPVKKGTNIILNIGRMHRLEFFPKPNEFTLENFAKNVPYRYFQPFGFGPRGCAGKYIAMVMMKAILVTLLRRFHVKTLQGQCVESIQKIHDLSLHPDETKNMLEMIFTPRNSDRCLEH

[11] = qHTS assay to identify aromatase inhibitors - cell viability counter screen (AID 743084);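 also: cells stimulated with testosterone during compound exposure; nearly all actives have a fitted effect of over 55% in size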; also: potency is read from the fitted curve at half-maximal effect
[12] = molecular target: Peroxisome proliferator-activated receptor gamma (Homo sapiens) (UniProt P37231); assay: qHTS assay to identify small molecule agonists of the peroxisome proliferator-activated receptor gamma (PPARg) signaling pathway (AID 743094; active = well fitted activation curve with a large enough effect in the signal ratio in the repeat runs, not every such curve was filed as active; inconclusive = weak or mixed curves, or effect the other way; inactive = no such curve, though single readings can be large or run the other way; the % refers to the signal ratio)
Chain of Peroxisome proliferator-activated receptor gamma (Homo sapiens) (P37231 whole entry, looked up): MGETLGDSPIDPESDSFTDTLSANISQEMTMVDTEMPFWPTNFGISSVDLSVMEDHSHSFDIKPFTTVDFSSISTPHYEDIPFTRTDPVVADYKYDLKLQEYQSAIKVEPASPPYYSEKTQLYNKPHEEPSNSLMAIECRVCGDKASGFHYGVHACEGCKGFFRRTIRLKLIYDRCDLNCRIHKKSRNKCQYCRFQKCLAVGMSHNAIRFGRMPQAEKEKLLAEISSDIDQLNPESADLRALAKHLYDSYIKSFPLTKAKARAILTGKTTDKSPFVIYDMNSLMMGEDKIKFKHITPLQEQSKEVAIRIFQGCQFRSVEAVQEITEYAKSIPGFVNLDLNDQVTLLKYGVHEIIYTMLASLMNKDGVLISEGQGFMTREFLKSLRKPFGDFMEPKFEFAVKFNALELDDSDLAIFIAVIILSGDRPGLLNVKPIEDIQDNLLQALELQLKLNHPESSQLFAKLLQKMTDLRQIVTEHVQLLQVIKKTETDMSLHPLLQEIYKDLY
How it was run: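 Fluorescence-based beta-lactamase readout in HEK293H PPARg UAS-bla cells after 17 h compound exposure (37C) and 1 h B/G FRET substrate incubation at room temperature.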

[13] = molecular target: Peroxisome proliferator-activated receptor gamma (Homo sapiens) (UniProt P37231); assay: qHTS assay to identify small molecule antagonists of the peroxisome proliferator-activated receptor gamma (PPARg) signaling pathway (AID 743191; calls by dose curve; also: nearly all actives have a fitted effect of over 30% in size; also: potency is read from the fitted curve at half-maximal effect)
How it was run: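 Beta-lactamase reporter under UAS control in HEK293H PPARg-bla cells; compound treatment 17 h at 37C. Read-out: fluorescence intensity after 1 h room-temperature incubation with LiveBLAzer B/G FRET substrate.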

[14] = qHTS assay to identify small molecule antagonists of the peroxisome proliferator-activated receptor gamma (PPARg) signaling pathway - cell viability counter screen (AID 743194); conditions: Potency: co-treated with 50 nM rosiglitazone unless noted; also: nearly all actives have a fitted effect of over 55% in size; also: potency is read from the fitted curve at half-maximal effect
How it was run: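 Viability was measured as CellTiter-Glo luminescence in GeneBLAzer PPARg UAS-bla HEK293H cells. These cells had been exposed 17 h at 37 C to compounds together with rosiglitazone at 50 nM final, with the beta-lactamase readout taken in the same wells.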

[15] = qHTS assay for small molecule agonists of the antioxidant response element (ARE) signaling pathway - cell viability counter screen (AID 743203; calls by dose curve; also: nearly all actives have a fitted effect of over 55% in size; also: potency is read from the fitted curve at half-maximal effect)
How it was run: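 Parallel cytotoxicity read-out for the ARE-bla screen: HepG2 reporter cells, 16 hrs with compounds, then CellTiter-Glo luminescence.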

[16] = qHTS assay for small molecule activators of the heat shock response signaling pathway - cell viability counter screen (AID 743209); also: nearly all actives have a fitted effect of over 50% in size; also: potency is read from the fitted curve at half-maximal effect
How it was run: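 To flag cytotoxic compounds, HSE-bla HeLa cells plated at 1500 cells/well were dosed for 5 h at 37 C, followed by the reporter FRET read and then CellTiter-Glo, with luminescence recorded 30 min after reagent addition.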

[17] = qHTS assay to identify small molecule that activate the aryl hydrocarbon receptor (AhR) signaling pathway - cell viability counter screen (AID 743086);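 also: HepG2 liver cells carrying the AhR DRE luciferase reporter; nearly all actives have a fitted effect of over 45% in size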
How it was run: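 Cytotoxicity counter screen: CellTiter-Fluor signal (30 min, 37 C) in 4000 HepG2 cells/well carrying the DRE-luciferase reporter, following 24 h compound exposure at 37 C.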

[18] = qHTS assay for small molecule agonists of the antioxidant response element (ARE) signaling pathway (AID 743202; active = well fitted activation curve with a large enough effect in the signal ratio in the repeat runs, not every such curve was filed as active; inconclusive = weak or mixed curves, or effect the other way; inactive = no such curve, though single readings can be large or run the other way; the % refers to the signal ratio; also: potency is read from the fitted curve at half-maximal effect)
How it was run: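 Beta-lactamase reporter activity, read as fluorescence intensity, reflects ARE/Nrf2 pathway induction in HepG2 cells after 16 h compound exposure at 37 C; substrate loading was 2 h at room temperature.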

[19] = molecular target: Aryl hydrocarbon receptor (Homo sapiens) (UniProt P35869); assay: qHTS assay to identify small molecule that activate the aryl hydrocarbon receptor (AhR) signaling pathway (AID 743085); also: nearly all actives have a fitted effect of over 15% in size; also: potency is read from the fitted curve at half-maximal effect;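 as to activation: HG2L7.5c1 human HepG2 liver cells with stably integrated DRE-driven firefly reporter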
Chain of Aryl hydrocarbon receptor (Homo sapiens) (P35869 whole entry, looked up): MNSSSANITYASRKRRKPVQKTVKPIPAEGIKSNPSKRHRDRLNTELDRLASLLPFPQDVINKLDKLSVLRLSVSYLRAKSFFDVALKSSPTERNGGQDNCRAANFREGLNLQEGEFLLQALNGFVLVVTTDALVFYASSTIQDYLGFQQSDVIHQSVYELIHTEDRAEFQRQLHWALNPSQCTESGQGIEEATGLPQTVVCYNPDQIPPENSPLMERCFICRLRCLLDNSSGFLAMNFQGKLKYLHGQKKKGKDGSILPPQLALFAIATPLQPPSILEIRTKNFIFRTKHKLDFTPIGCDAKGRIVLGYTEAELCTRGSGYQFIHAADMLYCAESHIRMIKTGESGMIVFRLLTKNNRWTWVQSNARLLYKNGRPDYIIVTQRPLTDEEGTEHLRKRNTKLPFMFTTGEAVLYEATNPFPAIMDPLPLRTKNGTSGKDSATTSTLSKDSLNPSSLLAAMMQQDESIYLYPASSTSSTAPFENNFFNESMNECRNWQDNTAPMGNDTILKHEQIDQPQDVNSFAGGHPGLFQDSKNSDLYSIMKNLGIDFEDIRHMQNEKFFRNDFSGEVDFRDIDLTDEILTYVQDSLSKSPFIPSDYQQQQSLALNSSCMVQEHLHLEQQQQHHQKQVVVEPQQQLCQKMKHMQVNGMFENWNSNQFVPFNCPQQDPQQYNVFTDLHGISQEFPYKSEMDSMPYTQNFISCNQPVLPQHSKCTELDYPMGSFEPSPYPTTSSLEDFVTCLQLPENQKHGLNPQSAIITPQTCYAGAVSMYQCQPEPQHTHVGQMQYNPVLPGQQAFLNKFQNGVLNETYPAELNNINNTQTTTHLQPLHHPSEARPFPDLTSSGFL
How it was run: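 Luminescence (ONE-Glo) from a dioxin-responsive-element luciferase reporter in HG2L7.5c1 HepG2 cells after 24 hr compound exposure at 37C; viability measured by CellTiter-Fluor fluorescence beforehand.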

[20] = qHTS assay for small molecule activators of the heat shock response signaling pathway (AID 743210; active = well fitted activation curve with a large enough effect in the signal ratio in the repeat runs, with a control signal flat, not every such curve was filed as active; inconclusive = weak or mixed curves; the % refers to the signal ratio;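 also: HeLa cells with beta-lactamase reporter driven by heat shock elements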)
How it was run: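 Fluorescence from a cleaved B/G FRET substrate (2.5 h, room temp) reports HSE-driven beta-lactamase in HeLa cells treated 5 h at 37 C with DMSO-dissolved compounds.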

| Compound | Potency [1] | Potency [2] | Potency [3] | Potency [4] | Potency [5] | Potency [6] | Potency [7] | Potency [8] | Potency [9] | Potency [10] | Potency [11] | outcome [12] | Potency [13] | Potency [14] | Potency [15] | Potency [16] | Potency [17] | Potency [18] | Potency [19] | outcome [20] |
| --- | --- | --- | --- | --- | --- | --- | --- | --- | --- | --- | --- | --- | --- | --- | --- | --- | --- | --- | --- | --- |
| CC(Cl)(Cl)C(=O)O | inactive | inactive | inactive | inactive | inactive | inactive | inactive | inactive | inactive | inactive | inactive | inactive | inactive | inactive | inactive | inactive | – | – | – | – |
| CCC(=O)C(CC(C)N(C)C)(c1ccccc1)c1ccccc1 (configuration not stated) | 24.4 µM (active) and 27.1 µM (active) and 33 µM (active) | 27.4 µM (active) and 30.4 µM (active) and 41.5 µM (active) | inactive | inactive | inactive | inactive | inactive | inactive | inactive | inactive | – | inactive | inactive | inactive | inactive | inactive | – | – | – | – |
| CC(=O)[O][Hg][c]1ccccc1 | 596 nM (active) and 241 nM (active) and 386 nM (active) | 422 nM (active) and 215 nM (active) and 217 nM (active) | inactive | 6.16 µM [inconclusive] (active) | 5.35 µM (active) and 2.43 µM (active) and 5.49 µM (active) | 26.8 µM [inconclusive] (active) and 34.4 µM [inconclusive] (active) and 1.1 µM [fluorescent] (active) | – | – | 2.98 µM (active) and 3.04 µM (active) and 4.33 µM (active) | 3.35 µM (active) and 1.36 µM (active) and 686 nM (active) | 5.31 µM (active) and 1.36 µM (active) and 770 nM (active) | – | – | 686 nM (active) and 309 nM (active) and 1.88 µM (active) | 762 nM (active) and 433 nM (active) and 1.19 µM (active) | 1.22 µM (active) and 1.1 µM (active) and 2.11 µM (active) | – | – | – | – |
| Nc1ccc(-c2ccc(N)c(Cl)c2)cc1Cl | 30.8 µM (active) and 18 µM (active) and 30.6 µM (active) | 27.4 µM (active) and 10.1 µM (active) and 17.2 µM (active) | inactive | 27.7 µM [inhibitor] (active) | inactive and 17.4 µM (active) | 24.7 µM [inconclusive] (active) and 20.4 µM [inconclusive] (active) and 54.9 µM [inconclusive] (active) | 9.04 µM (active) and 6.86 µM (active) | 64 µM (active) | inactive | – | inactive | inactive | inactive and 49 µM (active) | inactive | inactive | inactive | inactive | 1.38 µM (active) and 2.02 µM (active) and 1.72 µM (active) | – | – |
| CCOP(=S)(OCC)Oc1ccc2c(C)c(Cl)c(=O)oc2c1 | inactive | inactive | inactive | – | inactive | – | – | – | inactive | inactive | inactive | inactive | – | inactive | inactive | inactive | inactive | – | – | – |
| O=C(O)C(Cl)Cl | inactive | inactive | inactive and 61.1 µM (active) | inactive | inactive | inactive | inactive | inactive | inactive | inactive | inactive | inactive | inactive | inactive | inactive | inactive | – | inactive | – | – |
| CCC[N+]1(C)CCCCC1 | inactive | inactive | inactive | – | inactive | – | – | – | inactive | inactive | inactive | – | – | inactive | inactive | inactive | inactive | – | – | – |
| CC[N+]1(C)CCCC1 | inactive | inactive | inactive | – | inactive | – | – | – | inactive | inactive | inactive | – | – | inactive | inactive | inactive | – | – | inactive | – |
| CCCCCCCCCCCCCC[P+](CCCCCC)(CCCCCC)CCCCCC | 6.14 µM (active) and 5.49 µM (active) and 3.06 µM (active) | 3.87 µM (active) and 4.36 µM (active) and 2.43 µM (active) | inactive | 982 nM [inconclusive] (active) and 985 nM [inconclusive] (active) and 775 nM [inconclusive] (active) | 13.9 µM (active) and 11.1 µM (active) | – | – | 4.88 µM (active) and 3.89 µM (active) and 3.43 µM (active) | 19.4 µM (active) and 13.8 µM (active) | 6.14 µM (active) and 3.89 µM (active) and 1.09 µM (active) | 24.4 µM (active) and 12.3 µM (active) | – | – | 24.7 µM (active) and 7.82 µM (active) and 2.45 µM (active) | 24.4 µM (active) and 15.5 µM (active) and inactive | 6.19 µM (active) and 7.82 µM (active) | – | inactive | – | – |
| Cc1cc(-c2ccc(N)c(C)c2)ccc1N | inactive | inactive | inactive | inactive | inactive | 19.2 nM [inconclusive] (active) and 48.8 µM [inconclusive] (active) and 61.7 µM [inconclusive] (active) | inactive | – | inactive | inactive | inactive | inactive | inactive | inactive | inactive | inactive | inactive | – | – | – |
| Cc1cc(Cl)ccc1N | inactive | inactive | inactive | – | inactive | – | – | – | inactive | inactive | inactive | inactive | inactive | inactive | inactive | inactive | inactive | – | 31.3 µM (active) and 33.6 µM (active) | – |
| O=C(O)C(Cl)(Cl)Cl | inactive | inactive | inactive | – | inactive | – | – | – | inactive | inactive | inactive | inactive | inactive | inactive | inactive | inactive | – | – | – | – |
| COc1ccc(N)cc1 | inactive | inactive | inactive | – | inactive | – | – | – | inactive | inactive | inactive | inactive | – | inactive | inactive | inactive | – | – | – | inactive |
| O=C(O)CC(O)(CC(=O)O)C(=O)O | inactive | inactive | inactive | – | inactive | – | – | – | inactive | inactive | inactive | inactive | inactive | inactive | inactive | inactive | – | inactive | – | inactive |
